Common to all, as to assay: NCI-60 one-dose screen, 48 h (100 = growth as untreated, 0 = no growth, -100 = all killed)
What all share (conditions): 10 µM unless noted

In assay [1] the test system is SR leukemia.
Assay [2] concerns RPMI-8226 leukemia.
Assay [3] has as its system OVCAR-8 ovarian.
Assay [4] concerns OVCAR-5 ovarian.
For assay [5], the system named is OVCAR-4 ovarian.
For assay [6], the system named is SK-OV-3 ovarian.
The test system of assay [7] is IGROV1 ovarian.
In assay [8] the test system is OVCAR-3 ovarian.
Assay [9] concerns HS 578T breast.
Assay [10] deals with NCI/ADR-RES ovarian.

The panel holds about 83,000 compounds, 20% with a hit somewhere; the sample as a whole holds those more often.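 Treatment: one concentration, 48 hours, 96-well format. Scoring: percent growth, with anything below 10 considered active.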 Unmarked numbers belong to inactive results. The source made the active and inactive calls.

Here are results for 27 molecules from PubChem BioAssay (NCI).

With `COc1cc2c(c(OC)c1OC)CCC(c1cccc(C(=O)Nc3cccc(Br)c3)c1)O2` (stereo not given), the growth in assay [1] was 35.6%; in [2], 50%; in [3], 81.1%; in assay [4], 81.3%; in [5], 55%; in assay [6], 78%. In addition, the growth in [7] was 81.8%; in assay [8], 74.7%; in [9], 66.7%; in [10], 79.6%.
Consider `O=C(O)c1[nH]c(=O)[nH]c(=O)c1[N+](=O)[O-]`, for which the growth in assay [1] was 70.9%; in assay [2] it was 112%; in [3], 101%; in [4] it was 126%; in assay [5], 122%; in assay [6] it was 116%. In addition, the growth was 133% in assay [7], 134% in assay [8], 106% in assay [9] and 103% in assay [10].
Consider `CCN(c1ccc(Cl)cc1)c1nc(-c2ccc([N+](=O)[O-])cc2)cs1`, for which the growth in assay [1] was 83.4%; in assay [2], 91.5%; in assay [3] it was 103%; in assay [4], 103%; in assay [5], 92.7%; in assay [6], 95.7%. Further, the growth in [7] is 73%; in [8], 102%; in assay [9], 87%; in [10], 101%.
In the case of `O=S(=O)(NCCCNc1nccc(-c2c(-c3ccc(F)c(O)c3)nc3occn23)n1)c1ccccc1`, the growth in assay [1] was 70.2%; in [2], 78.2%; in assay [3], 94.8%; in assay [4], 121%; in assay [5], 104%; in [6] it was 79.4%. For the same molecule, the growth is 92.1% in [7], 97.9% in [8], 87.3% in assay [9] and 118% in [10].
For `Brc1ccc(-n2cc(-c3nn[nH]n3)c(-c3cccs3)n2)cc1`, the growth in assay [1] was 110%; in assay [2] it was 99.3%; in assay [3], 98.8%; in [4] it was 100%; in assay [5] it was 100%; in assay [6], 93.5%. The growth in assay [7] was 93.2%; in [8] it was 105%; in assay [9], 96.3%; in assay [10], 107%.
On to `COc1cc(OC)cc(C2=C3CC[C@@H]4[C@H](CC[C@]5(C)C(=O)CC[C@@H]45)C3=CC3C(O)c4cccnc4N4C(=O)COC234)c1` (stereo not given in full), for which the growth in assay [1] was 82.3%; in [2], 96.2%; in assay [3], 95%; in [4] it was 95.5%; in assay [5], 87.1%; in assay [6] it was 116%. Further, the growth in [7] was 101%; in [8] it was 115%; in assay [9], 90.1%; in [10], 105%.
Consider `O=C1/C(=C/c2ccccc2Br)COc2ccc(O)c(O)c21`, for which the growth in [1] is 14.7%; in [2] it was 1.07% (active); in assay [3], 9.72% (active); in assay [4], 31.4%; in [5] it was 48.2%; in assay [6], 74.7%. The growth was -19.4% (active) in assay [7], 8.7% (active) in [8], 25.2% in assay [9] and 7.97% (active) in assay [10].
With `C=C1C(=O)O[C@H]2[C@H]1CC/C(COC(=O)NCc1cc[nH]c1)=C\CC[C@@]1(C)O[C@@H]21`, the growth was 4.94% (active) in [1]; 30.2% in assay [2]; 70.8% in assay [3]; 50.5% in [4]; 57.1% in assay [5]; 75.7% in [6]. Moreover, the growth was 15.5% in assay [7], 16.6% in assay [8], 63% in [9] and 90.6% in [10].
Regarding `CCN1CCN(c2cc(C(=O)Nc3nc(-c4cc(OC)c(OC)c(OC)c4)cs3)cc(C(F)(F)F)c2)CC1`, the growth in assay [1] was 9.19% (active); in [2], 56.9%; in [3], 65.1%; in [4], 74.6%; in assay [5] it was 68.9%; in [6] it was 90.5%. Besides, the growth in [7] is 41.5%; in [8], 81.3%; in assay [9], 68.1%; in [10] it was 55.8%.
As to `CCCNC(=O)Oc1ccc(/C(=C(/C)Cc2ccc(OC)cc2)c2ccc(OCCCN(C)C)cc2)cc1`, the growth is 8.47% (active) in [1]; 77.3% in assay [2]; 86.5% in assay [3]; 94% in assay [4]; 85.2% in assay [5]; 98.3% in assay [6]. Moreover, the growth in [7] is 91.1%; in assay [8] it was 94.3%; in assay [9], 72.3%; in [10], 79.1%.
On to `CCN(CC)CCOc1ccc(C(=C(C)c2ccc(Cl)cc2)c2ccc(OCCN(CC)CC)cc2)cc1`, for which the growth in [1] was -54.4% (active); in [2], -49.8% (active); in [3], -47.1% (active); in [4], -84.1% (active); in assay [5], -62.1% (active); in assay [6] it was -79.9% (active). Further, the growth in assay [7] is -86.9% (active); in assay [8], -70.5% (active); in assay [9] it was -52.5% (active); in [10], -68.2% (active).
As to `O=C1C(Cl)=C(Nc2ccc(O)cc2)C(=O)N1Cc1ccc(Cl)cc1`, the growth in [1] was 5.96% (active); in assay [2], 26.1%; in assay [3] it was 65%; in assay [4], 85.3%; in assay [5] it was 77.5%; in [6] it was 88.1%. Besides, the growth in [7] was 30.5%; in assay [8], 40.8%; in assay [9], 78.6%; in [10], 81.3%.
On to `Cc1oc(-c2ccc(Cl)cc2)nc1/C=C/C(=O)c1ccccc1`, for which the growth is 93.7% in [1]; 90.9% in assay [2]; 98.7% in assay [3]; 115% in assay [4]; 79.4% in [5]; 100% in assay [6]. Further, the growth in assay [7] is 93%; in [8], 97.5%; in [9], 100%; in assay [10], 104%.
As to `N#CC1CCc2c(c(-c3cn[nH]c3C(F)(F)F)nc3c(F)cc4[nH]ncc4c23)C1` (stereo not given), the growth is 14.5% in assay [1]; 34.6% in assay [2]; 43% in [3]; 63.2% in [4]; 59.7% in assay [5]; -1.91% (active) in assay [6]. The growth is -4.43% (active) in assay [7], 16.6% in assay [8], -8.7% (active) in assay [9] and 92.4% in assay [10].
As for `CC(=O)OC[C@]12CCC(C)(C)C[C@H]1[C@@]1(O)[C@H](O)C[C@@H]3[C@@]4(C)CCCNC(C)(C)[C@@H]4CC[C@@]3(C)[C@]1(C)CC2`, the growth in [1] was 99.3%; in [2] it was 107%; in [3], 111%; in assay [4], 102%; in assay [5], 120%; in [6], 111%. For the same molecule, the growth is 107% in [7], 119% in [8], 110% in assay [9] and 113% in assay [10].
As to `CS(=O)(=O)c1cccc(-c2c(-c3cccc(OS(N)(=O)=O)c3)nc3sccn23)c1`, the growth in [1] is 85.1%; in assay [2] it was 113%; in [3], 95.2%; in assay [4], 99.8%; in assay [5], 101%; in assay [6], 121%. Further, the growth in assay [7] was 97.9%; in assay [8], 106%; in [9], 103%; in assay [10], 103%.
As for `CCCCC(=O)Nc1ncc(Cc2ccc(Cl)cc2)s1`, the growth in assay [1] was 33.5%; in [2], 86.2%; in assay [3] it was 84.9%; in [4], 73.9%; in [5], 80%; in assay [6], 79.1%. Moreover, the growth in assay [7] was 66.5%; in assay [8], 68.3%; in [9], 72.9%; in [10], 48.4%.
In the case of `O=c1oc2ccccc2cc1C1=NN=C(SCc2ccccc2)SC1`, the growth is 89.4% in assay [1]; 98.7% in [2]; 101% in assay [3]; 105% in assay [4]; 88.9% in assay [5]; 97.8% in assay [6]. In addition, the growth was 101% in assay [7], 103% in [8], 103% in assay [9] and 105% in [10].
With `C=CCn1c(SCC(=O)NCc2cc(C)c(O)c(C)c2)nc2ccc(Cl)cc2c1=O`, the growth in [1] was -34.1% (active); in [2], -100% (active); in assay [3] it was 106%; in assay [4], 88.4%; in assay [5], 86.2%; in assay [6], 109%. Besides, the growth in [7] is 65%; in assay [8], 101%; in [9], 98.7%; in [10] it was 97.1%.
On to `O=C1c2cccnc2C(=O)c2c1c(C(=O)NCCn1ccnc1)c1ccccn21`, for which the growth in [1] is 7.94% (active); in assay [2] it was 55.8%; in assay [3], 4.37% (active); in assay [4] it was 92.1%; in [5] it was -47.6% (active); in assay [6], 48.4%. In addition, the growth was 26.3% in assay [7], 3.37% (active) in assay [8], 65.6% in assay [9] and 75.3% in [10].
As to `COC(=O)c1cc(-c2ccc(OC)cc2)[nH]c1N/N=C/c1c(Cl)cccc1Cl`, the growth is -16.4% (active) in assay [1]; 10.9% in assay [2]; 14.5% in assay [3]; 44.3% in [4]; 40.6% in [5]; 18.8% in assay [6]. For the same molecule, the growth in assay [7] was 29%; in [8] it was -72.4% (active); in assay [9], 0.353% (active); in assay [10], 20%.
On to `O=[N+]([O-])c1ccc(S(=O)(=O)N2CCN(C3=NS(=O)(=O)c4ccccc4N3c3ccccc3)CC2)cc1`, for which the growth in assay [1] is 40.5%; in [2], 58.7%; in [3] it was 93.1%; in assay [4] it was 95%; in assay [5], 99.8%; in assay [6], 102%. In addition, the growth in [7] was 97%; in assay [8], 94.4%; in [9], 109%; in assay [10], 92.9%.
As to `Cc1cc(Cl)ccc1Nc1nc(C(F)(F)F)ccc1C(=O)N/N=C/c1ccc([N+](=O)[O-])cc1`, the growth in [1] is -1.84% (active); in assay [2], -72.6% (active); in assay [3] it was 9.08% (active); in assay [4] it was -18.6% (active); in assay [5], -11.6% (active); in assay [6] it was -14.9% (active). Moreover, the growth in assay [7] is -35.1% (active); in assay [8], -18.1% (active); in assay [9], 97.3%; in [10], -32.8% (active).
Regarding `COc1ccc(C2c3sc4c(F)cccc4c3Oc3nc[nH]c(=O)c32)cc1` (stereo not given), the growth in [1] was 75.9%; in [2], 69.3%; in [3], 89%; in assay [4] it was 83.6%; in [5] it was 85.4%; in assay [6], 97.4%. The growth in [7] was 45.7%; in [8] it was 88.5%; in assay [9], 83.1%; in assay [10], 84.4%.
Take `Cn1c(=O)c2c(nc(NC3=NS(=O)(=O)c4ccccc43)n2CC(=O)N2CCc3ccccc32)n(C)c1=O`: the growth is 124% in assay [1]; 108% in assay [2]; 98.9% in assay [3]; 101% in assay [4]; 107% in assay [5]; 101% in assay [6]. Moreover, the growth in assay [7] was 94.7%; in [8], 110%; in [9], 97%; in assay [10], 91.8%.
On to `COc1ccc2c(c1)c(-c1noc(C(=O)c3cn(C)c4ccc(Br)cc34)n1)cn2C`, for which the growth is 80.5% in assay [1]; 95.4% in assay [2]; 96.1% in assay [3]; 107% in [4]; 108% in assay [5]; 99.5% in assay [6]. The growth is 89.2% in [7], 111% in [8], 94.6% in assay [9] and 102% in assay [10].
Take `CC(C)N1CCN(Cc2ccc3c(NNC(=O)c4ccccc4)nc4cc(F)ccc4n23)CC1`: the growth is 8.09% (active) in assay [1]; 26.5% in assay [2]; 17.9% in assay [3]; 59.6% in [4]; 21.2% in assay [5]; 35% in assay [6]. The growth is 21.4% in [7], 39.8% in assay [8], 75.8% in assay [9] and 6.16% (active) in assay [10].
